Measured values from PubChem BioAssay AID2685 (National Center for Advancing Translational Sciences (NCATS), 2010).
The whole screen tested about 320,000 compounds, of which about 2,100 (0.66%) were called active. About 53% were inconclusive and are not listed. Calls follow the shape of the dose curve; as a rule, active = well fitted inhibition curve with a large enough effect in the signal ratio, with a control signal flat (not every such curve was filed as active); inconclusive = small, poorly fitted or top-dose-only effect, or effect the other way, or a change in a side signal; inactive = flat fitted curve, though single readings scatter; the % refers to the signal ratio. What follows is part of a selection rich in actives, with near analogues and random picks from the rest.

Assay: qHTS Assay for Lipid Storage Modulators in Drosophila S3 Cells;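 as to cell number change: cells counted by Cell Tracker Red CMTPX staining in the red channel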; as to lipid storage change, negative = inhibition: % is scaled to controls: 0 for no effect and ±100 for the full control effect
Conditions: BODIPY lipid droplet fluorescence, 18-24 h, cells fed with added oleic acid; cell number change: measured here: cell count max response; series mostly up to 46.1 µM; lipid storage change, negative = inhibition: at the top concentration
How it was run: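 Drosophila S3 cells got compounds at several concentrations plus oleic acid (400 uM solution). Laser-scanning cytometry with 488 nm excitation read lipid droplets at 500-530 nm and cells at 575-640 nm. Percent activity was relative to 20 uM Triacsin C.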
Potency is read from the fitted curve at half-maximal effect.

| Structure (SMILES) | Potency | cell number change | lipid storage change, negative = inhibition | outcome |
| --- | --- | --- | --- | --- |
| CCN(CC)c1ccc(/C=N/NC(=S)NCc2ccccc2)c(O)c1 | 11.6 µM (active) | -19.6% |  |  |
| O=C(COc1ccc(S(=O)(=O)N2CCOCC2)cc1)Nc1ccccc1Cl | 1.84 µM (active) | 7.69% |  |  |
| COc1ccc(-n2c(O)c(/C=N/NS(=O)(=O)c3ccc(C)cc3)c3ccccc3c2=O)cc1OC | 8.2 µM (active) | -21% |  |  |
| O=C(NCCCO)/C(=C\c1cn(-c2ccccc2)nc1-c1cccnc1)NC(=O)c1ccccc1 |  | 19.4% | 19.7% (inactive) |  |
| Cc1cccc(C2NC(c3cccc(C)c3)C([N+](=O)[O-])C(C)(C)C2[N+](=O)[O-])c1 (stereo unspecified) | 5.17 µM (active) | 3.3% |  |  |
| CC(CC(=O)N1CCN(c2ccccc2)CC1)S(=O)(=O)c1ccc2c(c1)NC(=O)CS2 (stereo unspecified) |  | -1.91% |  | inactive |
| COC(=O)COc1ccc(NC(=O)Cn2nc(-c3ccccc3)c3ccccc3c2=O)cc1 |  | 0.0736% | -8.81% (inactive) |  |
| CN(CCCC1CCCC1)C(=O)c1cc(COc2c(F)cccc2F)on1 | 5.8 µM (active) | -27.2% |  |  |
| COc1cccc(CNC(=O)CCC2CCCN(C(=O)c3cc(C)on3)C2)c1 (stereo unspecified) |  | 6.95% | 3.38% (inactive) |  |
| O=C(COc1ccccc1Br)N1CCNC1=O |  | -13% | 10.5% (inactive) |  |
| Cc1ccc(NC(=O)CSc2nc(N)cc(=O)[nH]2)cc1Cl |  | 22% | -14.5% (inactive) |  |
| Nc1c(C(=O)O)sc2nc(-c3ccccc3)cc(-c3ccc(Cl)cc3)c12 |  | -6.59% | -5.56% (inactive) |  |
| Cc1ccc(S(=O)(=O)N2CCCCCC2)cc1[N+](=O)[O-] |  | -8.44% | -26% (inactive) |  |
| CC1(C)CC2CC(C)(CN2C(=O)Cc2ccccc2)C1 (stereo unspecified) |  | -11.2% | 9.29% (inactive) |  |
| O=C(Nc1ccccc1C(=O)NCCCN1CCOCC1)c1ccc(F)cc1F |  | 3.6% | 0.737% (inactive) |  |
| COc1cc(OC)c(C(=O)Nc2ccc(S(=O)(=O)N3CCCCC3)cc2)cc1OC | 6.51 µM (active) | 2.89% |  |  |
| O=C(CCC(=O)c1ccc(Cl)cc1)NCc1ccccc1 |  | -20.1% |  | inactive |
| CCOc1ccc(CCNC(=O)c2nnc(Cc3ccc(F)cc3)o2)cc1OCC |  | -1.72% | 5.14% (inactive) |  |
| Nc1nc(-c2ccccc2)c(-c2ccc([N+](=O)[O-])cc2)s1 |  | 0.729% | 20.9% (inactive) |  |
| CCn1cc([N+](=O)[O-])c(C(=O)N2CCOCC2)n1 |  | -13.3% | -9.37% (inactive) |  |
| CCOC(=O)N/N=C/c1ccc(OC)c(O)c1 |  | 4.89% | 0.972% (inactive) |  |
| CCn1c(=S)sc2c(=O)n(CC(=O)Nc3ccccc3)c(C)nc21 |  | 22.9% | -5.27% (inactive) |  |
| CCCC(O)(CCC)C(=O)NN(C(=O)CCl)c1cccc(C)c1 | 20.6 µM (active) | -4.84% |  |  |

| Structure (SMILES) | Potency | cell number change | lipid storage change, negative = inhibition | outcome |
| --- | --- | --- | --- | --- |
| Cc1c(NC(=O)CSCc2c(F)cccc2Cl)c(=O)n(-c2ccccc2)n1C |  | 19% |  | inactive |
| O=C(Nc1cccc([N+](=O)[O-])c1)Nc1cccc([N+](=O)[O-])c1 |  | -6.97% | -13.5% (inactive) |  |
| Clc1ccc(NNc2ccnc3cc(Cl)ccc23)cc1 |  | 9.5% | 7.38% (inactive) |  |
| CCOc1ccc(NS(=O)(=O)c2ccc(C(=O)N3CCCC(C)C3)cc2)cc1 (stereo unspecified) |  | 20.5% | 18.3% (inactive) |  |
| Cc1ccc(-n2c(C)cc(/C=N/NC(=O)c3ccncc3)c2C)c(C)c1 | 18.4 µM (active) | -26.9% |  |  |
| CC(C)NC(=O)c1ccc2c(c1)N(CC(=O)NC1CCCCC1)C(=O)C(C)(C)O2 |  | 19% |  | inactive |
| CN(CC1CCCO1)S(=O)(=O)c1ccc(C(=O)Nc2ccc(F)cc2)cc1 (stereo unspecified) | 23.1 µM (active) | -21.7% |  |  |
| CN(C)CCC1CCN(c2cc(C#N)c(C#N)cc2[N+](=O)[O-])CC1 |  | -1.99% | 16.4% (inactive) |  |
| CCCCOC(=O)c1ccc(NC(=O)C(CCS(C)(=O)=O)NC(C)=O)cc1 (stereo unspecified) |  | 13% |  | inactive |
| CC1(C)O[C@H]2CC(=O)OC[C@@]23C1CC(=O)[C@]1(C)C3CC[C@@]2(C)[C@H](c3ccoc3)OC(=O)[C@H]3O[C@]321 (stereo partly specified) |  |  |  | inactive |
| Cn1c(=O)n(C)c2cc(CN3C(=O)OC(C)(C)C3(C)O)ccc21 (stereo unspecified) |  |  |  | inactive |
| Cc1ccc(NC(=O)c2c(O)c3ccccc3n(C)c2=O)nc1 |  | -15.8% |  | inactive |
| CC(C)NC(=O)C(Cc1ccccc1)N1C(=O)c2ccccc2C1=O (stereo unspecified) |  | -13.7% | 0.505% (inactive) |  |
| N#C/C(=C/c1ccc(C(=O)O)cc1)C(=O)Nc1ccccc1 |  |  | -13.8% (inactive) |  |
| CCOc1ccc(-n2ccnc(SCC(=O)NC3CCCC3)c2=O)cc1 |  |  | 14.1% (inactive) |  |
| CCCNC(=O)CN(C)S(=O)(=O)c1ccc(F)cc1 |  | -1.04% | -19.4% (inactive) |  |
| CCOc1cc(-c2sc(Nc3ccccc3)n[n+]2-c2ccc(F)cc2)ccc1OC |  | 8.68% | -7.71% (inactive) |  |
| CCO[C@@H]1OC(C(=O)NC2CC2)=C[C@H](c2csc3ccccc23)[C@H]1CCCO |  | 0.265% | -22.9% (inactive) |  |
| C/C(CC(=O)Nc1ccc2c(c1)OCCO2)=N\NC(=O)c1ccccc1F |  | 8.06% |  | inactive |
| Cc1ccccc1Nc1nnc(SCC(=O)Nc2ccccc2[N+](=O)[O-])s1 |  | -4.61% | -4.62% (inactive) |  |
| COCCNC(=O)C1(C)C=CC2(CCCCC2)N1C(=O)c1ccccc1 (stereo unspecified) |  | -12.7% | -1.28% (inactive) |  |
| COc1ccccc1NS(=O)(=O)c1cccc(C(=O)NCC2(N(C)C)CCCCC2)c1 |  | 16.3% |  | inactive |
